Most compounds without a hit are left out; they make up all but 2.2% or so of the library.
LGR2 inh: inhibitors of bursicon-induced LGR2 CRE-luciferase signal, primary screen, cell-based, HEK293, CRE-luciferase reporter, bursicon stimulation; 380,000 compounds, 0.35% hits; inhibition, % at 9.99 µM; bursicon-stimulated, 4 h; Drosophila bursicon receptor LGR2 (rickets); AID 720647, 2013;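 active = drop in luminescence signal, shown as inhibition above about 50% in the replicate tests, limit read from the data, passing the limit was not always enough; inconclusive = probably only some replicates passing the limit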;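 also: agonist challenge used bursicon conditioned medium at about half maximal strength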
PGC1a acetyl inh: inhibitors of PGC1a acetylation signal, primary screen, cell-based, U2OS, AlphaScreen, inhibitor mode. AlphaScreen anti-acetyl-lysine; with virally co-expressed GCN5 acetyltransferase. inhibition, % at 15.6 µM. 350,000 compounds, 0.17% hits;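 active = every replicate shows inhibition of at least 40%; inconclusive = mean inhibition at least 40% but some replicate below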;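 also: 0% = neutral control wells and 100% = positive control wells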
TRPM1 prom inh: inhibitors of MITF-dependent TRPM1 promoter reporter, primary screen, cell-based, SK-MEL-5, single point, luciferase; SK-MEL-5 TRPM1 promoter luciferase, 24 h; inhibition, % at 12.5 µM; 330,000 compounds, 0.83% hits;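 active = mean inhibition across replicates of 60% or more, whatever share of single replicates reaches that level; inconclusive = some that reach 60%, reason not given; inactive = mean inhibition across replicates below 60%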
PAX8 reporter: inhibitors of PAX8-driven TPO luciferase reporter, primary screen, RMG-I cells, single concentration; AID 652154, 2013; SteadyGlo, 24 h; 360,000 compounds, 1.2% hits; inhibition, % at 12.6 µM;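 active = mean replicate inhibition at least 60% with every replicate also reaching 60%; inconclusive = only one of the two criteria is met; inactive = mean below 60% and not all replicates reaching 60%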;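 also: luciferase light reporting Pax8 driven TPO promoter activity; plate controls were median of neutral control wells for no effect and mitoxantrone controls for full effect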
LMP1 NFkB inh: EBV LMP1-driven NF-kappaB luciferase reporter inhibitors, primary screen, cell-based, luminescence, single point; inhibition, % at 12.5 µM; LMP1-induced NF-kappaB luciferase reporter cells; AID 504558, 2011; 350,000 compounds, 0.69% hits; in the data active = inhibition above about 41%; inconclusive = no clear call, values can overlap the other calls;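 also: 0% = neutral control wells and 100% = reference inhibitor control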
EWS-Fli inh: EWS/Fli-driven NR0B1 reporter inhibitors, primary screen, A673 cells, NR0B1 luciferase, luminescence, MLPCN library; inhibition, % at 12.6 µM; viability-normalised; AID 651661, 2012; 350,000 compounds, 0.67% hits;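 active = mean inhibition of at least 50% after viability correction, with every replicate also passing that limit; inconclusive = mean reaches 50% but only one of two replicates passes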;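 also: firefly luciferase signal divided by Alamar Blue viability fluorescence both relative to DMSO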
DNA binder FP: DNA binders by acridine orange displacement, dose response, counter-screen for EWS/Fli inhibitor project, biochemical, fluorescence polarization, cherry-pick; shares compounds with EWS-Fli inh; 640 compounds, 2% hits; AC35, µM (series often up to 68 µM), for the others: top-dose activity change, negative = DNA binding; salmon sperm DNA acridine orange fluorescence polarization;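 active = fitted curve reaches a 35% signal fall AC35 below twice the sample's top valid tested dose, actives reach about 48 µM in these data; inactive = the rest, including activity in the rising direction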;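 also: lower polarization ratio signals compound binding to DNA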
Starred values were filed as active, the others as inactive.

Screening C[C@@H]1CCCCO[C@@H](CN(C)C(=O)CCC(F)(F)F)[C@H](C)CN([C@@H](C)CO)C(=O)c2cc(NC(=O)NC3CCCCC3)ccc2O1 returned LGR2 inh 3, PGC1a acetyl inh 4 and EWS-Fli inh 11.
`C[C@@H]1CN([C@H](C)CO)C(=O)c2cc(NC(=O)Nc3ccccc3)ccc2O[C@@H]1CN(C)Cc1ccc(C(=O)Nc2ccccc2N)cc1` gave LGR2 inh 4, PGC1a acetyl inh 5, PAX8 reporter -12, EWS-Fli inh 55* and DNA binder FP -11%.
CC(=O)[C@H]1CC[C@H]2[C@@H]3CC=C4C[C@@H](OS(=O)(=O)O)CC[C@]4(C)[C@H]3CC[C@]12C was read as LGR2 inh 7, PGC1a acetyl inh inconclusive, TRPM1 prom inh -12, PAX8 reporter -21, LMP1 NFkB inh 0 and EWS-Fli inh 2.
For COc1ccc(NC(=O)c2nc(S(=O)(=O)Cc3cccc(C)c3)ncc2Cl)c(OC)c1 the results were LGR2 inh -23, PGC1a acetyl inh -5, TRPM1 prom inh 43, PAX8 reporter 45 and LMP1 NFkB inh 11.
Cc1cc(-n2c(C)cc(C(=O)CN3C(=O)C(=O)N(C)C3=O)c2C)no1 was read as LGR2 inh 17, PGC1a acetyl inh 4, TRPM1 prom inh 2, PAX8 reporter -3, LMP1 NFkB inh 6 and EWS-Fli inh -3.
Screening COC(=O)C[C@@H]1CC[C@@H]2[C@@H](COc3ccc(NC(=O)Nc4cccc(C#N)c4)cc3C(=O)N2C)O1 returned LGR2 inh 0, PGC1a acetyl inh 2, PAX8 reporter -5, EWS-Fli inh 76* and DNA binder FP 7%.
`c1ccc(Nc2nnc(-c3ccc4c(c3)OCO4)o2)cc1` gave LGR2 inh 92*, PAX8 reporter 48, EWS-Fli inh 79* and DNA binder FP 3%.
Screening C/C(=N\OCc1cccc(C(=O)O)c1)c1ccc(Cl)cc1 returned LGR2 inh 100*, PGC1a acetyl inh 11, PAX8 reporter 81*, EWS-Fli inh 84* and DNA binder FP -14%.
Screening COc1ccc(NC(=O)N2CCCCN3[C@@H](CO)[C@H](c4ccc(C5=CCCCC5)cc4)[C@@H]3C2)cc1 returned LGR2 inh -9, PGC1a acetyl inh -17, PAX8 reporter -12, EWS-Fli inh 71* and DNA binder FP -2%.
`COC(=O)C[C@H]1CC[C@H]2[C@H](COc3ccc(NC(=O)Nc4cccc(Cl)c4)cc3C(=O)N2C)O1` gave LGR2 inh 4, PGC1a acetyl inh -5, PAX8 reporter -7, EWS-Fli inh 80* and DNA binder FP -4%.
For Cc1nc(N)nc(N)c1CCCc1ccc(Cl)c(Cl)c1 the results were LGR2 inh 19, PGC1a acetyl inh -5, TRPM1 prom inh 19, PAX8 reporter 28, LMP1 NFkB inh -8, EWS-Fli inh 75* and DNA binder FP -19%.
`C[C@@H]1CCCCO[C@H](CN(C)Cc2ccc(C(F)(F)F)cc2)[C@H](C)CN([C@H](C)CO)C(=O)c2cc(NC(=O)CCCN(C)C)ccc2O1` gave LGR2 inh 6, PGC1a acetyl inh -31, EWS-Fli inh 67* and DNA binder FP 0%.
For CCc1ccc(N=c2c([N+](=O)[O-])nn(-c3ccc4c(c3)OCCO4)n2O)cc1 the results were LGR2 inh -3, TRPM1 prom inh 5, PAX8 reporter 2, LMP1 NFkB inh 13 and EWS-Fli inh 2.
Screening CC(C)NC(=O)N(C)C[C@H]1Oc2ccc(NC(=O)Nc3cccc4ccccc34)cc2CC(=O)N([C@@H](C)CO)C[C@H]1C returned LGR2 inh 1, PGC1a acetyl inh 5, PAX8 reporter 16 and EWS-Fli inh 12.
For COCCNC(=O)C[C@H]1CC[C@@H]2[C@H](COc3ccc(NC(=O)Cc4ccccc4)cc3C(=O)N2C)O1 the results were LGR2 inh 2, PGC1a acetyl inh 0, PAX8 reporter -10 and EWS-Fli inh -3.
Screening C=CCNC(=O)[C@@H]1[C@H]2C(=O)O[C@H](c3ccccc3)[C@H](c3ccccc3)N2[C@H](c2ccc(OCCO)cc2)[C@@]12C(=O)Nc1ccc(C#CCCO)cc12 returned PGC1a acetyl inh 4, PAX8 reporter -2 and EWS-Fli inh -7.
CC(=O)Nc1ccc(OCC(=O)N(CC(C)C)C2CCS(=O)(=O)C2)cc1 (centres undefined) was read as TRPM1 prom inh -2, PAX8 reporter 28, LMP1 NFkB inh 0, EWS-Fli inh 68* and DNA binder FP 0%.
C[C@H](CO)N1C[C@H](C)[C@H](CN(C)C(=O)Nc2ccc(F)cc2)Oc2c(NS(=O)(=O)c3cn(C)cn3)cccc2C1=O was read as LGR2 inh -8, PGC1a acetyl inh 0, PAX8 reporter -32 and EWS-Fli inh 14.
C[C@H]1CN([C@@H](C)CO)C(=O)Cc2cc(NC(=O)CCCCCC(=O)Nc3ccccc3N)ccc2O[C@H]1CN(C)Cc1ccc(Cl)c(Cl)c1 was read as LGR2 inh -5, PGC1a acetyl inh 1, PAX8 reporter 53, EWS-Fli inh 51* and DNA binder FP -7%.
Screening C[C@@H]1CN([C@@H](C)CO)C(=O)Cc2cc(NS(=O)(=O)c3ccccc3)ccc2O[C@H]1CN(C)Cc1ccc(C(=O)O)cc1 returned LGR2 inh -3, PGC1a acetyl inh 3 and PAX8 reporter -19.
For O=C(NC[C@@H]1N[C@@H](CO)[C@H]1c1ccc(C2=CCCCC2)cc1)c1cccc(F)c1 the results were LGR2 inh -4, PGC1a acetyl inh 9, PAX8 reporter 5, EWS-Fli inh 59* and DNA binder FP 0%.
CCc1ccc(/C=C2\SC(=S)N(CCC(=O)Nc3cc(C)on3)C2=O)cc1 was read as LGR2 inh 2, TRPM1 prom inh 39, PAX8 reporter 7, LMP1 NFkB inh 6, EWS-Fli inh 63* and DNA binder FP 1%.
`C[C@@H]1CN([C@@H](C)CO)C(=O)c2cccc(NC(=O)CCCCCC(=O)Nc3ccccc3N)c2O[C@@H]1CN(C)Cc1ccc(Oc2ccccc2)cc1` gave LGR2 inh -32, PGC1a acetyl inh -2, PAX8 reporter 26, EWS-Fli inh 53* and DNA binder FP -4%.
CCCCOc1ccc2ccccc2c1C=O was read as PGC1a acetyl inh 12, TRPM1 prom inh -59, PAX8 reporter -65 and LMP1 NFkB inh -23.
Screening CCCCCCCN(c1ccccc1)[C@@H]1C[C@H]2CCCC(=O)N3CC[C@@H](C1)[C@@H]23 returned LGR2 inh 52*, PGC1a acetyl inh 41, TRPM1 prom inh 13, PAX8 reporter 56, LMP1 NFkB inh 11, EWS-Fli inh 62* and DNA binder FP 3%.
For C[C@@H]1CN([C@H](C)CO)C(=O)Cc2cc(NC(=O)Nc3ccccc3)ccc2O[C@@H]1CN(C)Cc1ccc(-c2ccccc2)cc1 the results were LGR2 inh -13, PGC1a acetyl inh 14, PAX8 reporter 11 and EWS-Fli inh -6.

From PubChem BioAssay
